Source: PubChem
Rows were chosen to be rich in hits. Some 0.93% of all compounds tested hit in one or more screens of this group.
RPL19A-GFP yeast = yeast TOR pathway RPL19A-GFP modulation | S. cerevisiae RPL19A-GFP strain, flow cytometry, 3 h; hits give low values | percent response vs DMSO, % at 10 µM | hit rate 0.3% among 330,000 | AID 2025;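 active means percent response vs DMSO below 50%; inconclusive means fewer than 70 events counted for the yeast strain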;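 further: median channel GFP fluorescence of the barcoded RPL19A-GFP strain; ratio of sample median GFP to plate DMSO average so 100% = DMSO; lower means less RPL19A-GFP as with rapamycin TOR inhibition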
LAP4-GFP MLPCN = modulators of TOR pathway LAP4-GFP in S. cerevisiae. hit rate 0.34% among 320,000. S. cerevisiae LAP4-GFP multiplex, flow cytometry GFP, 3 h; median GFP as percent of DMSO wells. GFP response vs DMSO, % at 10 µM;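 active means GFP response vs DMSO above a set limit, about the screen mean plus 3 SD, cut at about 150% in these data; inconclusive means under 70 cell events counted for the yeast strain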
AGP1-GFP MLPCN = alters AGP1-GFP fluorescence in TOR pathway yeast screen | GFP response vs DMSO, % at 10 µM | hit rate 0.02% among 320,000 | S. cerevisiae AGP1-GFP multiplex flow cytometry, 3 h; GFP as percent of DMSO wells;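 active means GFP response relative to DMSO above a set limit, near screen average plus 3 SD, cut at about 150% in these data; inconclusive means fewer than 70 cells counted for the yeast strain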;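 further: median GFP channel fluorescence of the gated AGP1 strain per well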
CIT2-GFP yeast = modulators of TOR pathway CIT2-GFP in S. cerevisiae; S. cerevisiae CIT2-GFP strain, flow cytometry, 3 h; 100 means same as DMSO wells; AID 2029; GFP response vs DMSO, % at 10 µM; hit rate 0.065% among 320,000;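 active means GFP response relative to DMSO above a set limit, near the screen mean plus 3 SD, cut at about 150% in these data; inconclusive means Fewer than 70 cells measured for a yeast strain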;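 further: ratio of well median GFP fluorescence to mean of DMSO wells on the plate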
MEP2 TOR yeast = yeast TOR pathway MEP2-GFP modulation. AID 2016. hit rate 0.51% among 330,000. S. cerevisiae MEP2-GFP strain, flow cytometry GFP, 3 h; 100% = DMSO control level. GFP response vs DMSO, % at 10 µM;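 active means GFP response versus DMSO above a set limit, roughly screen mean plus 3 SD, cut at about 180% in these data; inconclusive means fewer than 70 cells counted for a yeast strain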;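 further: median GFP fluorescence of the barcode-gated MEP2-GFP cells per well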
An asterisk follows results filed as active; u = inconclusive; x = not tested or not shown; [ ] = another dose, or the depositor's remark.

SMILES | RPL19A-GFP yeast | LAP4-GFP MLPCN | AGP1-GFP MLPCN | CIT2-GFP yeast | MEP2 TOR yeast
Cc1cccc(C)c1NC(=O)CSc1nc(C)c(CC(=O)c2ccc(Br)cc2)c(C)c1C#N | 66.7 | 65.6 | 23.1 | u | 228.0*[may fluoresce violet]
N=c1c(C(=O)NCC2CCCO2)cc2c(=O)n3ccccc3nc2n1Cc1cccnc1 (configuration not stated) | 14.1*[may fluoresce violet] | u | u | u | u
Cc1cc(C)c2sc(NC(=O)C3=COCCO3)nc2c1 | 88.8 | 165.5* | 92.5 | 84.4 | 102.6
O=C(c1ccc(O)cc1)c1ccc(O)cc1O | 101.6 | 113.7 | 102.2 | 97.7 | 98.6
O=C(OCc1cnc(Cl)s1)c1ccccc1Cl | 94.8 | 100.3 | 74.6 | 84.3 | 96.9
Clc1ccc(-c2csc(N/N=C/c3ccco3)n2)cc1 | 25.5*[may fluoresce violet] | 69.0 | u | u | 595.6*[may fluoresce violet]
CCN(CC)c1ccc(/C=N/NC(=O)c2nnn(-c3nonc3N)c2-c2ccc(C)cc2)cc1 | 32.7*[may fluoresce violet] | 81.0 | 20.2 | u | 193.2*[may fluoresce violet]
Cc1ccc(C(=O)Oc2ccccc2N2C(=O)C3CCCCC3C2=O)cc1 (configuration not stated) | 16.6*[may fluoresce violet] | 121.2 | u | u | 249.4*[may fluoresce violet]
COc1cccc(CCN2CCC(CNS(=O)(=O)c3cc(-c4cc(C)no4)ccc3C)CC2)c1 | 15.2*[may fluoresce violet] | 63.8 | u | u | 162.6
CCc1c(O)nc(SCc2ccccc2)n(C(C)CC)c1=O (configuration not stated) | 16.3*[may fluoresce violet] | 83.7 | u | u | 209.6*[may fluoresce violet]
CCS(=O)(=O)C1=NSC2=NC(=O)/C(=C\c3ccc(OC(=O)c4ccco4)cc3)C(=N)N21 | 98.3 | 90.6 | 93.6 | 101.8 | 102.7
CCOc1ccc(N2CC(C(=O)Nc3ccccc3N3CCOCC3)CC2=O)cc1 (configuration not stated) | 38.1*[may fluoresce violet] | 87.9 | 24.4 | u | 260.3*[may fluoresce violet]
CC(C)c1ccccc1NC(=O)COC(=O)/C=C/c1cccc([N+](=O)[O-])c1 | 106.9 | 96.3 | 99.9 | 93.7 | 103.7
COC(=O)c1cc(OC)c(OC)cc1NC(=O)CSc1nnnn1Cc1ccccc1 | 56.1 | 70.8 | u | u | 230.4*[may fluoresce violet]
Cc1cc(C)n(C(=O)/C(C#N)=N\Nc2ccccc2[N+](=O)[O-])n1 | 93.8 | 182.7* | 105.0 | 90.4 | 134.4
CCCCCCc1cc2cc(S(=O)(=O)c3ccc(F)cc3)c(=O)oc2cc1O | 72.1 | 91.2 | 15.8 | u | 212.3*[may fluoresce violet]
CCSc1nnc(NC(=O)c2ccc3ccccc3n2)s1 | 53.5 | 128.2 | x | u | 207.8*[may fluoresce violet]
N#Cc1ccc(CN2CCN(CC(=O)NCCc3ccc(Cl)cc3Cl)CC2)cc1 | 100.4 | 89.8 | 97.6 | 104.1 | 99.9
CCOc1ccc(CNC(=O)CCC(=O)N2Cc3cccc(OC)c3Oc3ncccc32)cc1 | 101.8 | 97.5 | 102.9 | 101.3 | 99.0
COc1ccc(C2(CNC(C)=O)CCCC2)cc1OC | 99.4 | 105.5 | 105.1 | 104.4 | 99.8
Cc1nc2cc(NC(=O)N3CCCCC3)ccc2n1C | 40.8*[may fluoresce violet] | 91.9 | u | u | 370.6*[may fluoresce violet]
N#C/C(=C\c1c(Oc2ccc(Cl)cc2)nc2ccccn2c1=O)C(=O)NC1CCS(=O)(=O)C1 (configuration not stated) | 68.5 | 88.3 | 15.5 | u | 176.5*[may fluoresce violet]
N=c1c(C(=O)NCC2CCCO2)cc2c(=O)n3ccccc3nc2n1Cc1ccc(F)cc1 (configuration not stated) | 14.3*[may fluoresce violet] | 58.7 | u | u | 178.8*[may fluoresce violet]
CCCCOc1ccc(C(=O)N2CCN(c3ccc(N4CCOCC4)nn3)CC2)cc1 | 77.5 | 157.5* | 68.0 | 69.9 | 79.0
COc1ccc(N2CCN(CCNC(=O)Nc3ccc(C)cc3Cl)CC2)cc1 | 27.5*[may fluoresce violet] | 54.8 | u | u | 400.3*[may fluoresce violet]
N=c1c(C(=O)NCC2CCCO2)cc2c(=O)n3ccccc3nc2n1Cc1ccco1 (configuration not stated) | 102.3 | 104.5 | 88.2 | 99.3 | 109.5
CCOC(=O)/C=C1\SCC(=O)N1Cc1nnc(-c2ccccc2Br)o1 | x | 94.4 | 29.8 | 94.5 | 288.7*
O=C1c2cccc3c(O)ccc(c23)C(=O)N1c1ccc(Cl)cc1 | 111.1 | 93.0 | 105.2 | 111.5 | 103.2
CCC(C)OC(=O)C1=C(C)O[C@]23OC(N)=C(C#N)[C@]12C(=O)c1ccccc13 (some centres not stated) | 96.4 | 95.8 | 101.4 | 100.3 | 102.5
Cc1ccc(C)c(S(=O)(=O)N2CCCCC2CCNC(=O)C(=O)NCc2ccco2)c1 (configuration not stated) | 88.4 | 95.4 | 86.7 | 101.5 | 92.1
